Among the data in PubChem BioAssay (EPA / NIEHS) are outcome and AC50 values, retold here.

One may read the AC50 as the concentration giving half of the maximal activity seen.

Results filed as inconclusive are left out. Activity calls are given as the source filed them. Rule for the calls: active = hit-call score of the fitted dose curve at least 0.9, where 1 is the maximum; inconclusive = response in the unintended direction; inactive = score below 0.9.

The target in assay [1] is human Peripheral-type Benzodiazepine Receptor (PBR), TSPO (gene 706) (UniProt P30536). Kind of assay: NVS_MP_hPBR: NovaScreen (NVS) Membrane Protein Assay for human Peripheral-type Benzodiazepine Receptor (PBR) (AID 2283331).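 Note: hits reduce radioligand binding relative to DMSO baseline.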 An outline of the steps:
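Radioligand displacement on human colonic cell membranes, 1 h incubation; bound radioactivity by filtration and scintillation counting. Primary screen in duplicate at 25 uM single concentration, actives followed up in concentration series; loss of binding versus DMSO.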

The target in assay [2] is rat Thyrotropin Releasing Hormone Receptor (TRH), Trhr (gene 25570) (UniProt Q01717). Kind of assay: NVS_GPCR_rTRH: NovaScreen (NVS) G Protein-Coupled Receptor Assay for rat Thyrotropin Releasing Hormone Receptor (TRH) (AID 2283329).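 Note: hit means lower bound tracer signal versus DMSO baseline.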 The essentials: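 Rat forebrain membrane prep, radioligand displacement, filter scintillation readout at 4 h. Single conc 25 uM, duplicate; actives retested as concentration series. DMSO = negative control/baseline.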
rat Thyrotropin Releasing Hormone Receptor (TRH), Trhr (gene 25570), sequence (Q01717 whole entry, looked up): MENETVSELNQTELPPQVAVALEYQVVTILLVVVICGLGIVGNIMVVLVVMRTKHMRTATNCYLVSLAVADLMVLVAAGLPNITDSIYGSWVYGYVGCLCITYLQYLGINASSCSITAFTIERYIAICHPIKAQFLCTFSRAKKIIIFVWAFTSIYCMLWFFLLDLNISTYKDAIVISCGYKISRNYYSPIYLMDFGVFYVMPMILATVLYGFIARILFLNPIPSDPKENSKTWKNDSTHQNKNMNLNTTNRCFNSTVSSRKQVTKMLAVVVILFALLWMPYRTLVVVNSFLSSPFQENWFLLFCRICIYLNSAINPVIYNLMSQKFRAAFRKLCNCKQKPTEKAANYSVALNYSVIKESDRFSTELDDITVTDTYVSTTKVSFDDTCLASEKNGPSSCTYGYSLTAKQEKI

Assay [3] concerns the target Voltage-gated inwardly rectifying potassium channel KCNH2 (Homo sapiens) (UniProt Q12809). Kind of assay: NVS_IC_hKhERGCh: NovaScreen (NVS) Ion Channel Assay for human Potassium Channel ERG (KhERGCh) (AID 2283333). The essentials: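 Cell-free radioligand competition binding on hERG protein extracted from CHO cells, read by filter-based scintillation counting 0.75 h after dosing. Primary screen at 25 uM in duplicate, actives followed in concentration series. Signal loss fitted versus DMSO.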

The target in assay [4] is human Serotonin, 5-Hydroxytryptamine Receptor 3 (5HT3), HTR3A (gene 3359) (UniProt P46098). Kind of assay: NVS_LGIC_h5HT3: NovaScreen (NVS) Ligand-Gated Ion Channel Assay for human Serotonin, 5-Hydroxytryptamine Receptor 3 (5HT3) (AID 2283325). An outline of the steps:
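Radioligand displacement binding to human 5-HT3 from HEK293 membranes, read by filter-based scintillation counting after 1 h. Screen at 25 uM in duplicate; chemicals passing threshold were retested in concentration-response up to 50 uM.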

Assay [5] deals with rat Glutamate, AMPA Site (AMPA), Gria1 (gene 50592) (UniProt P19490). Kind of assay: NVS_LGIC_rAMPA: NovaScreen (NVS) Ligand-Gated Ion Channel Assay for rat Glutamate, AMPA Site (AMPA) (AID 2283324). The essentials: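 Rat forebrain membranes; radioligand binding read 1 h after dosing by filtration and scintillation counting. Duplicate single-point screen at 25 uM, then concentration-response to 50 uM for threshold hits (e.g. 30% inhibition); loss of signal vs DMSO.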
rat Glutamate, AMPA Site (AMPA), Gria1 (gene 50592), sequence (P19490 whole entry, looked up): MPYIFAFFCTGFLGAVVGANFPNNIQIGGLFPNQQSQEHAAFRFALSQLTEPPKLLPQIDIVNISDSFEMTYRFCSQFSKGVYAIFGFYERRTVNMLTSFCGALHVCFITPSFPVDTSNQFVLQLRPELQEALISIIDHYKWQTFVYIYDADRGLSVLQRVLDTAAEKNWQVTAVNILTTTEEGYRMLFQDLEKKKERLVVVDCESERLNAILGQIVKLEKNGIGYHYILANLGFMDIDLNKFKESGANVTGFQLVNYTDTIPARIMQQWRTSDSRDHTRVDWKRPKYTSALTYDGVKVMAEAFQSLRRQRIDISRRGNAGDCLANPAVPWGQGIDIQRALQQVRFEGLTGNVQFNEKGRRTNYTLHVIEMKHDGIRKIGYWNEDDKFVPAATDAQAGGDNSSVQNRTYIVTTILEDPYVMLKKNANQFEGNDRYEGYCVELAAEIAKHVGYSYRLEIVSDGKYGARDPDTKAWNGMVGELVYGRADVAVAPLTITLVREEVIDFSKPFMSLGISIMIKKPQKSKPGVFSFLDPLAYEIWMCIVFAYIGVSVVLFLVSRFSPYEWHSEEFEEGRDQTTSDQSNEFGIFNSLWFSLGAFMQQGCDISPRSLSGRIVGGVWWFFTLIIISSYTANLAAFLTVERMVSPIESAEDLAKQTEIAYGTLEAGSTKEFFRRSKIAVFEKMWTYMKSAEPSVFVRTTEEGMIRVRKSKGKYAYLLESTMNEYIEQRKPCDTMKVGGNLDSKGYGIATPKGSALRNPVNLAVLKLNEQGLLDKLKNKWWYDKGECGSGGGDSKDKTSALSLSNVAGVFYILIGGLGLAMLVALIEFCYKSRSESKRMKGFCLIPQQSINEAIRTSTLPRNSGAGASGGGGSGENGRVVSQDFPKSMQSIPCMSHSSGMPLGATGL

Assay [6] addresses rat Glutamate, NMDA Agonist Site (GluNMDA), Grin1 (gene 24408) (UniProt P35439). Kind of assay: NVS_LGIC_rGluNMDA_Agonist: NovaScreen (NVS) Ligand-Gated Ion Channel Assay for rat Glutamate, NMDA Agonist Site (GluNMDA) (AID 2283327). An outline of the steps: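 Rat forebrain membranes, radioligand binding in the agonist-site protocol; 1 h after dosing; filter-based scintillation counting. Single-concentration duplicate screen at 25 uM, then concentration-response up to 50 uM for actives; gain-of-signal vs DMSO.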

human Peripheral-type Benzodiazepine Receptor (PBR), TSPO (gene 706), sequence (P30536 whole entry, looked up): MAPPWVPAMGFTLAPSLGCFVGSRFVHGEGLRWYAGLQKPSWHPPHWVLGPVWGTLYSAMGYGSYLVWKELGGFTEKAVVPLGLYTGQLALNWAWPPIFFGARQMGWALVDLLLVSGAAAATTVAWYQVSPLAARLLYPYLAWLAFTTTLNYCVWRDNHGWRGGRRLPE
Voltage-gated inwardly rectifying potassium channel KCNH2 (Homo sapiens), sequence (Q12809 whole entry, looked up): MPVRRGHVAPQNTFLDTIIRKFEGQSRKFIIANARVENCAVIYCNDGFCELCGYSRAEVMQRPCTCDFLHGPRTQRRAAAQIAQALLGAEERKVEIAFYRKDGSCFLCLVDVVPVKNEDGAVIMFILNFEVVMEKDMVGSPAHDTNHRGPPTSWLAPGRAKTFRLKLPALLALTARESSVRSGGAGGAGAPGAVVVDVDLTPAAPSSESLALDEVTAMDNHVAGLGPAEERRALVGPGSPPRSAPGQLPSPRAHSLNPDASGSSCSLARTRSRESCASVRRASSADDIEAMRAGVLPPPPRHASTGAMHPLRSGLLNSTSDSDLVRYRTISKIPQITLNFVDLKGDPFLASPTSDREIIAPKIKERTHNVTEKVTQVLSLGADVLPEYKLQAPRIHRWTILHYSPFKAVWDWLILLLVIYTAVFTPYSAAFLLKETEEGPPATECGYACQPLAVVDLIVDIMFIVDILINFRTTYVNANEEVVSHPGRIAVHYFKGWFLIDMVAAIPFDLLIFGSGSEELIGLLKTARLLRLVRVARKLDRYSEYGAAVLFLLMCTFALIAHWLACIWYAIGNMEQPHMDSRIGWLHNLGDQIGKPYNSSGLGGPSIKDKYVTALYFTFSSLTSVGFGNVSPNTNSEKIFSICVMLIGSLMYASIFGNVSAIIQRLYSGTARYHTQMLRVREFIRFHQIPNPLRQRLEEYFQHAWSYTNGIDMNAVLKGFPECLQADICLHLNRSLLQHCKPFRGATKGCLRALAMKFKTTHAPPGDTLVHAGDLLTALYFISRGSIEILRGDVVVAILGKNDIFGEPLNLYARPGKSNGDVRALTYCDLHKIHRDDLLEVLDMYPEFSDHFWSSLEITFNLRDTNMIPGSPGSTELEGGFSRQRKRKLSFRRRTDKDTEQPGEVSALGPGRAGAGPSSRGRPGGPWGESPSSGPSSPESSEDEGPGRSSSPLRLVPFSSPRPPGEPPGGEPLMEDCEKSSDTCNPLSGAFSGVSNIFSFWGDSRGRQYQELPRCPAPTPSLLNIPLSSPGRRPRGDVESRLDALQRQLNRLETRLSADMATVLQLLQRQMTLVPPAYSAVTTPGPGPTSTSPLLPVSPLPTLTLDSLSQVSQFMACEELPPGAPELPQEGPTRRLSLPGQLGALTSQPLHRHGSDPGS
human Serotonin, 5-Hydroxytryptamine Receptor 3 (5HT3), HTR3A (gene 3359), sequence (P46098 whole entry, looked up): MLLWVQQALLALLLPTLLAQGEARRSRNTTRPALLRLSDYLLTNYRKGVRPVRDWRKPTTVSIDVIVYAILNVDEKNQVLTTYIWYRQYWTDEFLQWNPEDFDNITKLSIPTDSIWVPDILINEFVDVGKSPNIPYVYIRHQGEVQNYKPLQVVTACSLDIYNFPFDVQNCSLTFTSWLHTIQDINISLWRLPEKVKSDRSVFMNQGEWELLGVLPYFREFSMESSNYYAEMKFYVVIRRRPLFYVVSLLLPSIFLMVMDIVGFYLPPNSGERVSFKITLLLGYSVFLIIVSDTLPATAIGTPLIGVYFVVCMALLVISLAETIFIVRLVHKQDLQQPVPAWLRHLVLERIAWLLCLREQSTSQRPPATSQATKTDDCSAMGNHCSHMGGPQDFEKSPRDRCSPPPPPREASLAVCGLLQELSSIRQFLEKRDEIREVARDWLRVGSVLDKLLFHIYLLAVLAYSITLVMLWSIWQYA

As for `NC(=O)c1nc(-c2cccc(-c3cc(F)ccc3OCC(F)(F)C(F)(F)F)c2)n[nH]1`, the molecule was classed as inactive in assay [1]. As to `Cc1occc1C(=O)Nc1ccc(C(=O)N2CCC(F)(F)/C(=C\C(=O)N3CCC(N4CCCCC4)CC3)c3ccccc32)cc1`, the molecule was called inactive in assay [2].

In the case of `CCCCCc1ccc(N)cc1`, the molecule was called inactive in assay [2]. For the molecule `CC(O)CC(C)(C)O` (stereo not drawn), the molecule was classed as inactive in assay [2]. Consider `CCCCCCCCCCCC[N+](C)(C)C`, for which the half-maximal activity concentration (AC50) in assay [3] is 10.2 µM (active). For `CC(C)(O)c1ccc(CNC(=O)c2cccnc2Oc2ccc3nonc3c2)cc1`, the molecule was classed as inactive in assay [4]. The AC50 in assay [1] was 2.34 µM (active). For `CN(C[C@@H](CC[N+]12CCC(C3CCCCC3)(CC1)CC2)c1ccc(Cl)c(Cl)c1)C(=O)c1cc(C(F)(F)F)cc(C(F)(F)F)c1`, in assay [5], the molecule was classed as inactive. Moreover, the AC50 in assay [6] is 38.2 µM (active). With `NCc1cccc(C2CCN(C(=O)c3ccc(C#Cc4ccccc4F)o3)CC2)c1`, the AC50 was 2.7 µM (active) in assay [1] and 6.03 µM (active) in assay [3]. With `Cc1oc2c(NC(=O)c3c(Cl)cccc3Cl)cccc2c1C(C)(C)O`, the molecule was classed as inactive in assay [2]. The AC50 in assay [1] is 1.26 µM (active). As for `CN(C)c1ccc(C(=C2C=CC(=[N+](C)C)C=C2)c2ccc(N(C)C)cc2)cc1`, the molecule was classed as inactive in assay [5]. The AC50 in assay [4] is 16.7 µM (active); in assay [1], 1.4 µM (active); in assay [3] it was 5.33 µM (active). Regarding `COc1cc(C(=O)NC2CCN(C)CC2)ccc1Nc1ncc2c(n1)N(C1CCCC1)CC(F)(F)C(=O)N2C`, the AC50 is 11.5 µM (active) in assay [6] and 5.1 µM (active) in assay [3]. The result in assay [2] and in assay [1] was inactive.

Consider `Cc1cc(F)ccc1-c1cc(N2CC[C@@H](O)[C@H]2CO)ncc1N(C)C(=O)C(C)(C)c1cc(C(F)(F)F)cc(C(F)(F)F)c1`, for which the molecule was called inactive in assay [2]. In addition, in assay [3], the AC50 is 7.95 µM (active).
